Assay results: PubChem BioAssay (NCATS)
Inconclusive results are not listed. Values without a mark were called inactive. Active and inactive are the calls of the source. Calls follow the shape of the dose curve; as a rule, active = well fitted curve in the direction sought with a large enough effect; inconclusive = small, poorly fitted or top-dose-only effect, or another doubt; inactive = no such curve, though single readings can be large; an effect the other way counts as inactive or inconclusive.

Columns and labels:
[1] = BET inhibitor-based combinations targeting novel dependencies in MECOM-rearranged (r) AML: SET-2 cell line (AID 2202231); conditions: SET-2 AML cells viability, CellTiter-Glo luminescence, 48 h; viability: hits give low values, concentration not given here; also: nearly all actives have a fitted effect of over 35% in size;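 as to viability: plate controls were DMSO treated cells for no effect and wells without cells for full effect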
In short: (§1)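 Each compound was tested at eleven concentrations on cells seeded at 500/well. After two days' incubation, ATP-based luminescence reported viability; responses relative to DMSO and blank wells yielded AUC and cell-line-centred Z-AUC.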

[2] = BET inhibitor-based combinations targeting novel dependencies in MECOM-rearranged (r) AML: MV-4-11 cell line (AID 2202233); conditions: MV-4-11 AML viability, CellTiter-Glo luminescence, 48 h; series mostly up to 46 µM; also: nearly all actives have a fitted effect of over 45% in size;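 as to viability, % of control: plate controls were DMSO for no effect and blank wells for full effect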
In short: (§2)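 First, 500 cells per well were seeded; next, drugs were pinned as 11-point doses; then plates sat 48 hr in the incubator; finally CellTiter-Glo was added and luminescence read, with AUC and Z-AUC computed.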

[3] = BET inhibitor-based combinations targeting novel dependencies in MECOM-rearranged (r) AML: UCSD-AML1 cell line (AID 2202235); conditions: UCSD-AML1 AML cells viability, CellTiter-Glo, 48 h; series mostly up to 46 µM; also: nearly all actives have a fitted effect of over 40% in size;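 as to viability (% of control): plate controls were DMSO vehicle wells for no effect and blank wells for full effect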
In short: as §2

[4] = BET inhibitor-based combinations targeting novel dependencies in MECOM-rearranged (r) AML: AML-191 cell line (AID 2202236; also: nearly all actives have a fitted effect of over 35% in size;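 as to viability (% of control): plate controls were vehicle wells for no effect and wells without cells for full effect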); conditions: AML-191 viability, CellTiter-Glo luminescence, 48 h; series mostly up to 46 µM
In short: as §1

[5] = BET inhibitor-based combinations targeting novel dependencies in MECOM-rearranged (r) AML: HNT-34 cell line (AID 2202234); conditions: HNT-34 AML viability, CellTiter-Glo luminescence, 48 h; series mostly up to 46 µM; also: nearly all actives have a fitted effect of over 35% in size;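 as to viability (% of control): plate controls were vehicle wells for no effect and cell-free wells for full effect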
In short: as §2

[6] = BET inhibitor-based combinations targeting novel dependencies in MECOM-rearranged (r) AML: AML-194 cell line (AID 2202237; also: nearly all actives have a fitted effect of over 40% in size;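 as to viability (% of control): plate controls were vehicle wells for no effect and wells without cells for full effect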); conditions: AML-194 (MECOM-r AML) viability, CellTiter-Glo, 48 h; series mostly up to 46 µM
In short: as §1
Potency is read from the fitted curve at half-maximal effect.

CO[C@H]1O[C@@H]2O[C@@]3(C)CC[C@H]4[C@H](C)CC[C@@H]([C@H]1C)[C@@]24OO3
Potency [1]: 20.9 µM (active) | Potency [2]: 4.17 µM (active) | Potency [3]: inactive | Potency [4]: 16.6 µM (active)

Cc1ccc(NC(=O)[C@H]2CCCN(C(=O)c3c(C)cccc3F)[C@H]2c2ccc(NC3CCCC3)cc2)cc1C(F)(F)F
viability [1]: 94.7% | Potency [2]: inactive | Potency [5]: 9.34 µM (active) | Potency [3]: inactive | Potency [4]: inactive | Potency [6]: inactive

O=c1sn(-c2cccc3ccccc23)c(=O)n1Cc1ccccc1
viability [1]: 92.2% | Potency [2]: 11.8 µM (active) | Potency [5]: inactive | Potency [6]: 14.8 µM (active)

C[C@@H]1N=C(N)NC(N(C)C)=N1
viability [1]: 102% | Potency [2]: inactive | Potency [5]: inactive | Potency [3]: inactive | Potency [4]: inactive | Potency [6]: inactive

COCCNc1cc(NC(=O)N2CCCc3cc(CN4CCN(C)CC4=O)c(C=O)nc32)ncc1C#N
viability [1]: 114% | viability, % of control [2]: 97.1% [at 8.46 µM] | viability (% of control) [5]: 102% [at 8.46 µM] | viability (% of control) [3]: 96.8% [at 8.46 µM] | viability (% of control) [6]: 95.1% [at 8.46 µM]

Cc1ccc2cc(-c3c(C)ccc(C(=O)c4c(-c5ccccc5)n(C)n(-c5ccccc5)c4=O)c3N)ccc2n1
viability [1]: 92.3% | Potency [2]: inactive | Potency [3]: inactive | Potency [4]: inactive | Potency [6]: inactive

CC[C@H](CO)Nc1nc(NCc2ccccc2)c2ncn(C(C)C)c2n1
Potency [1]: 26.3 µM (active) | Potency [2]: 20.9 µM (active) | Potency [3]: 26.3 µM (active) | Potency [4]: 23.5 µM (active)

Fc1ccc(-c2csc3ncnc(NCc4ccc5c(c4)OCO5)c23)cc1
Potency [1]: 5.9 µM (active) | Potency [2]: 20.9 µM (active) | Potency [3]: 20.9 µM (active) | Potency [4]: 16.6 µM (active)
